# Source: PubChem BioAssay (NCATS)
# Activity calls are given as the source filed them. Calls follow the shape of the dose curve; as a rule, active = well fitted curve in the direction sought with a large enough effect; inconclusive = small, poorly fitted or top-dose-only effect, or another doubt; inactive = no such curve, though single readings can be large or run the other way.
# Target: alpha-glucosidase (Oryza sativa, rice) (UniProt Q653V4)
# Assay: Counterscreen for Glucocerebrosidase Inhibitors: qHTS Assay for Rice alpha-Glucosidase at pH 5.0 (AID 997)
# Conditions: rice alpha-glucosidase enzyme activity; series mostly up to 76.9 µM
# Description: NIH Chemical Genomics Center [NCGC]
# NIH Molecular Libraries Screening Centers Network [MLSCN]
# PI Name: Zheng, Wei [NIH]
# Alpha-glucosidase is responsible for hydrolysis of terminal, non-reducing 1,4-linked alpha-D-glucose residues with release of alpha-D-glucose. It is a lysosomal hydrolase that is required for the degradation of a small percentage (1-3%) of cellular glycogen in human. Deficiency of this enzyme results in glycogen-storage disease type II (GSDII), also referred to as Pompe disease, an autosomal recessive disorder. Structurally normal glycogen is accumulated in lysosomes and cytoplasm in affected patients, primarily in muscle tissues. Excessive glycogen storage within lysosomes may interrupt normal functioning of other organelles and leads to cellular injury. In turn, this leads to enlargement and dysfunction of the entire organ involved (eg, cardiomyopathy and muscle weakness).
# It has reported that the improper folding and trafficking of alpha-glucosidase resulted from the genetic mutations may account for a significant number of Prope patients. […] We optimized this alpha-glucosidase assay in 1536-well plate format for identifying the novel small molecule inhibitors with the structures other than the sugar analogs in order to develop the new pharmacological chaperones.
# NCGC Assay Protocol Summary:
# This is a fluorogenic enzyme assay with 4-methylumbelliferyl-alpha-D-pyranoside as the substrate and rice alpha-glucosidase as the enzyme preparation. Upon the hydrolysis of this fluorogenic substrate, the resulting product, 1. 4-methyllumbelliferone, can be excited at 365 nm and emits at 440 nm which can be detected by a standard fluorescence plate reader. Data were normalized to the controls for basal activity (without enzyme) and 100% activity (with enzyme). In the AC50 values were determined from concentration-response data modeled with the standard Hill equation.
# Assay buffer: 50 mM citric acid, 0.005% Tween-20, pH 5.0. (pH 5.0 is an optimal condition for this enzyme assay)
# 1536-well assay protocol for the human alpha-glucosidase:
# (1) Add 2 ul/well of enzyme (4 nM final)
# (2) Add 23 nL compounds in DMSO solution. The final titration was 0.7 nM to 77 uM.
# (3) Add 1 ul of substrate (400 uM final)
# (4) Incubate at room temperature for 20 min.
# (5) Add 2 ul stop solution (1M NaOH and 1M Glycine mixture, pH 10)
# (6) Detect the assay plate in a ViewLux plate reader (PerkinElmer) with Ex=365 nm and Em=440nm.
# Keywords: Alpha-glucosidase, Prope Disease, pharmacological chaperone, chaperone therapy, high throughput screening, alpha-glucosidase inhibitor, MLSMR, MLSCN, NIH Roadmap, qHTS and NCGC
row,SMILES,outcome
1,CC(C)(O)[C@H]1[C@H]2OC(=O)[C@@H]1[C@]1(O)C[C@H]3O[C@]34C(=O)O[C@H]2[C@]14C (tested in a mixture with another compound),inactive
2,CCCCCCCCCCCCCC(=O)O[C@H]1[C@@H](C)[C@@]2(O)[C@@H](C=C(CO)C[C@]3(O)C(=O)C(C)=C[C@@H]23)C2C(C)(C)[C@]21OC(C)=O (stereo partly drawn),inactive
3,CCN(CC)C(=O)N[C@H]1C[C@H]2c3cccc4[nH]cc(c34)C[C@@H]2N(C)C1,inactive
4,NC(=O)c1ccc(OC[C@H](O)CN2CC=C(c3ccc(F)cc3)CC2)cc1,inactive
5,C=CCN1C[C@@H](C)N([C@H](c2ccc(C(=O)N(CC)CC)cc2)c2cccc(OC)c2)C[C@H]1C,inactive
6,CN[C@@H](C)[C@@H](O)c1ccccc1,inactive
7,CC[C@H](CO)NC(=O)[C@@H]1C=C2c3cccc4[nH]cc(c34)C[C@@H]2N(C)C1,inactive
8,CN1[C@@H]2CC[C@H]1CC(O[C@@H](c1ccccc1)c1ccccc1N)C2 (stereo partly drawn),inactive
9,N[C@@H]1CCc2cc(O)c(O)cc2C1,inactive
10,CCN1C[C@]2(C)CC[C@@H](O)[C@]34[C@@H]5CC6[C@@H](OC)C[C@@](O)([C@H]5[C@@H]6O)[C@@H](C[C@@H]23)[C@H]14,inactive
11,C[C@@H]1O[C@@H](O[C@H]2C[C@@H](O)[C@]3(CO)[C@@H]4[C@@H](O)C[C@]5(C)[C@H]([C@@H]6COC(=O)C6)CC[C@@]5(O)[C@H]4CC[C@@]3(O)C2)[C@H](O)[C@H](O)[C@@H]1O,inactive
12,CCCN1CCc2cccc3c2[C@@H]1Cc1ccc(O)c(O)c1-3,inactive
13,C[N+]1(C)CCO[C@@](O)(c2ccc(-c3ccc([C@]4(O)C[N+](C)(C)CCO4)cc3)cc2)C1,inactive
14,NC(N)=Nc1ccc2[nH]c3c(c2c1)C[C@]1(O)[C@@H]2Cc4ccc(O)c5c4[C@]1(CCN2CC1CC1)[C@H]3O5,inactive
15,CCCC[N+]1(C)[C@@H]2CC(OC(=O)[C@@H](CO)c3ccccc3)C[C@H]1[C@H]1O[C@H]12 (stereo partly drawn),inactive
16,C=CCN1CC[C@@]23CCCC[C@@H]2[C@@H]1Cc1ccc(O)cc13,inactive
17,C=CCN1CCc2cccc3c2[C@@H]1Cc1ccc(O)c(O)c1-3,inactive
18,COC[C@H]1OC(=O)c2coc3c2[C@@]1(C)C1=C(C3=O)[C@H]2CCC(=O)[C@@]2(C)C[C@H]1OC(C)=O,inactive
19,C[C@]12Cc3cn4c(nc3C=C1CC[C@H]1[C@@H]2CC[C@@]2(C)[C@H]1CC[C@@]2(O)C#N)nc1ccccc14,inactive

row,SMILES,outcome
1,C/C=C(\C)C(=O)O[C@@H]1C(C)=C2[C@H]([C@@H]1OC(=O)CCCCCCC)[C@@](C)(OC(C)=O)C[C@@H](OC(=O)CCC)[C@@]1(O)[C@H]2OC(=O)[C@]1(C)O,inactive
2,C[C@H](N[C@@H](C)CCc1ccccc1)[C@H](O)c1ccc(O)cc1,inactive
3,CC(C)n1cc2c3c(cccc31)[C@@H]1C[C@H](C(=O)O[C@@H](C)[C@H](C)O)CN(C)[C@H]1C2,inactive
4,CCCN1CCC[C@H](c2cccc(C#N)c2)C1,inactive
5,C[C@@H](Cc1ccc2c(c1)OC(C(=O)O)(C(=O)O)O2)NC[C@H](O)c1cccc(Cl)c1,inactive
6,CC(C)(C)NC[C@H](O)c1ccccc1Cl,inactive
7,COc1ccc2c(c1)[C@]13CCCC[C@@H]1[C@H](C2)N(C)CC3,inactive
8,Ic1ccccc1CN[C@@H]1C2CCN(CC2)[C@H]1C(c1ccccc1)c1ccccc1,inactive
9,O=[N+]([O-])c1ccc(O[C@H]2O[C@@H](CO)[C@@H](O)[C@@H](O)[C@@H]2F)c([N+](=O)[O-])c1,inactive
10,N[C@@H](Cc1cc(O)c(O)cc1O)C(=O)O,inactive
11,C[C@@H]1O[C@@H](O[C@H]2C[C@@H](O)[C@]3(CO)[C@@H]4[C@@H](O)C[C@]5(C)[C@H](C6=CC(=O)OC6)CC[C@@]5(O)[C@H]4CC[C@@]3(O)C2)[C@H](O)[C@H](O)[C@@H]1O,inactive
12,C=C(C)[C@H]1Cc2c(ccc3c2O[C@H]2COc4cc(OC)c(OC)cc4[C@@H]2C3=O)O1,inactive
13,C[C@H](N)c1cccc(Cl)c1Cl,inactive
14,C[C@]1(C(=O)O)[C@@H]2CC[C@@H](O2)[C@@]1(C)C(=O)O,inactive
15,CC[C@H](CO)NC(=O)[C@@H]1C=C2c3cccc4c3c(cn4C)C[C@@H]2N(C)C1,inactive
16,C=CCN1CC[C@]23c4c5ccc(O)c4O[C@@H]2C(=O)CC[C@@]3(O)[C@H]1C5,inactive
17,Oc1cc2c(cc1O)[C@H]1c3ccccc3CN[C@@H]1CC2,inactive
18,O[C@@H]1CCCC[C@H]1N1CCC(c2ccccc2)CC1,inactive
19,Oc1ccc2c3c1O[C@@H]1[C@@H](O)CC[C@]4(O)[C@H](C2)N(CC2CCC2)CC[C@@]314,inactive
